# Measured values published in PMC4336329 (PLoS ONE, 2015).
# The whole screen tested about 310,000 compounds, of which about 14,000 (4.5%) showed an effect of 50% or more. The effect is printed as a negative number. This is one part of a sample in which strong results are shown more often than they occur.
# Target: human ether-à-go-go-related gene (hERG) potassium channel (human, UniProt Q12809)
# Assay: primary screen, population patch clamp on CHO cells stably expressing hERG; higher = less effect of the substance
# 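Note: peak tail current of the secondary pulse compared with the same well before compound.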
# Chain of human ether-à-go-go-related gene (hERG) potassium channel (Q12809 whole entry, looked up): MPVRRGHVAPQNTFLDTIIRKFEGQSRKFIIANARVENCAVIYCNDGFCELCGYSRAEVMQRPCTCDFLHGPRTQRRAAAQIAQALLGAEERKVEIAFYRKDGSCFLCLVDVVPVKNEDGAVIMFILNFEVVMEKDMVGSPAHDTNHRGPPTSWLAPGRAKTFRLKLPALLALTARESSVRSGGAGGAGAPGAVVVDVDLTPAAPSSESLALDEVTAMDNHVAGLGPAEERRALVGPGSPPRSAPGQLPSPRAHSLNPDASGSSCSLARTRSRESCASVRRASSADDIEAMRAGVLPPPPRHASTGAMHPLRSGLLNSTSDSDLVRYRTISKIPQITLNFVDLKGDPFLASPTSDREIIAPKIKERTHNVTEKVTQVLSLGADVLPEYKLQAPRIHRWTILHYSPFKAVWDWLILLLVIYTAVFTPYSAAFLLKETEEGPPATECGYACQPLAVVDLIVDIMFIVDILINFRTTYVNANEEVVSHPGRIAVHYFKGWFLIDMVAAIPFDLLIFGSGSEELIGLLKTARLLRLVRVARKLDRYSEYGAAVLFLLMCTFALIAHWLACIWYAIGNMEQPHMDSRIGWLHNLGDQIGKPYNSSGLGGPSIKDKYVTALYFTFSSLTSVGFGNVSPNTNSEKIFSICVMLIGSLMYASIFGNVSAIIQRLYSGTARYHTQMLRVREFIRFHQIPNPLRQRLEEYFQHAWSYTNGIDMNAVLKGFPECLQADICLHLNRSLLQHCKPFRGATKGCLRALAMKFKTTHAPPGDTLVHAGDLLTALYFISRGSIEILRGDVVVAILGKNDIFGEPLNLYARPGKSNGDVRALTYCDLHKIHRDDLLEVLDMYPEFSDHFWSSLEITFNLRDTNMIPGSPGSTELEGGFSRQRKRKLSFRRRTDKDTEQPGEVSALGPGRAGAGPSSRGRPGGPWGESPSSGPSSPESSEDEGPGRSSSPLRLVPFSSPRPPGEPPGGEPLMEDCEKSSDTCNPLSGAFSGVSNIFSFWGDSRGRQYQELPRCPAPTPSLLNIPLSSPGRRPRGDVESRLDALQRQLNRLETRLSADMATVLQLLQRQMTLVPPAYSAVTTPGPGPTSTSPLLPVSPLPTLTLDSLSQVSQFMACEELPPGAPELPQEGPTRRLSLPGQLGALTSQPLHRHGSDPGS
row,SMILES,"hERG current change (%, negative = inhibition) at 10uM [%]"
1,Cc1c(C(=O)N(C)C)sc2nc(-c3ccccn3)[nH]c(=O)c12,-2.71
2,COc1ccc(CN2CCNC(=O)C2CC(=O)NCC2CCOCC2)c(C)c1C (centres unmarked),-19.6
3,CCCn1ncc([C@@H]2C[C@H]3CN(Cc4cccc(Cl)c4)C(=O)[C@]34CCCN24)c1C,-43.6
4,CC(=O)c1ccc(N(C(=O)Cc2c[nH]c3ccccc23)C(C(=O)NC2CCCCC2)c2cccs2)cc1 (centres unmarked),7.81
5,CN(CC(=O)Nc1c(Cl)cccc1Cl)C(=O)C1CCN(C(=O)Nc2ccccc2)CC1,11.5
6,O=C(CNC(=O)c1ccccc1F)N/N=C/c1cc(Br)ccc1OCc1ccccc1,-3.96
7,Cc1nc(NCc2ccc(S(N)(=O)=O)cc2)c2c(C)c(C)sc2n1,2.83
8,COc1ccccc1N1CCN(C(c2ccc(C)cc2)c2nnnn2C(C)C)CC1 (centres unmarked),-5.61
9,CCOC(=O)C1CCCN(C(=O)c2cccc(N3C(=O)c4ccccc4C3=O)c2)C1 (centres unmarked),-18.4
10,O=C(Nc1ccc(Cl)cc1F)C1CC1c1ccccc1 (centres unmarked),12.6
11,COc1cc(C(=O)NCC(=O)OCCN2C(=O)c3ccccc3C2=O)cc(OC)c1OC,4.2
12,CCc1ccc(N2CC(C(=O)Nc3ccc(C)c(S(=O)(=O)N4CCOCC4)c3)CC2=O)cc1 (centres unmarked),-34.6
13,Cc1ccc(S(=O)(=O)NCC2CCC(C(=O)NCc3ccc4c(c3)OCO4)CC2)cc1 (centres unmarked),-0.473
14,O=C(CN(C(=O)Cn1nnc(-c2cccs2)n1)c1ccc2c(c1)OCCO2)NC1CCCCC1,-13.2
15,COc1ccccc1NC(=O)c1nnn(Cc2ccccc2)c1NC(=O)C(F)(F)F,-53
16,CCOC(=O)CSc1nnc(-c2ccoc2C)n1-c1ccc(OCC)cc1,-66.5
17,Cc1cccc(-c2nc3c(c(=O)c4ccccc4n3C)c(=O)n2-c2ccccc2)c1,14
18,COc1cc(CN2CCN(c3cc(C)ccc3C)CC2)cc([N+](=O)[O-])c1O,7.26
19,O=C(NCc1ccncc1)/C(=C\c1ccc(F)cc1)NC(=O)c1ccccc1,-70.9
20,O=C(C(c1ccccc1)c1ccccc1)N1CCN(CCN2C(=O)c3cccc4cccc(c34)C2=O)CC1,-4.74
21,COC(=O)C1CCN(C(=O)N2CCOCC2)CC1,5.68
22,CCCc1cc(N2CCCC(C(=O)Nc3cc(Cl)ccc3OC)C2)n2ncnc2n1 (centres unmarked),-70.8
23,Cc1ccc(Cn2nnc3c(=O)[nH]c(C4CCN(S(=O)(=O)c5ccc(F)cc5)CC4)nc32)cc1,6.62

row,SMILES,"hERG current change (%, negative = inhibition) at 10uM [%]"
1,COc1cccc(CNC(=O)CCC2CCCN(c3cc(C)nc(N)n3)C2)c1 (centres unmarked),-63.5
2,COc1ccc(N2CCN(C(=O)C3CCN(S(=O)(=O)c4c(C)noc4/C=C/N(C)C)CC3)CC2)cc1,-53.8
3,O=C(CN1CCN(C(=O)c2ccco2)CC1)Nc1ccc(Br)cc1,5.38
4,CCN1CCN(C(c2ccc(F)cc2)c2nnnn2Cc2ccc3c(c2)OCO3)CC1.Cl (centres unmarked),-44
5,CCN(CC)CC(=O)Nc1ccc(-c2nc3cc(NC(=O)CN(CC)CC)ccc3o2)cc1,-18.1
6,CCOC(=O)N1CCN(S(=O)(=O)c2c(C)cc(C)cc2C)CC1,-5.61
7,CC(C)=CCN1CCC(n2nccc2NC(=O)c2ccccc2Cl)CC1,-57.9
8,Cn1cc(CN2CCCC(C(=O)Nc3ccc(-c4cccc(F)c4)cc3)C2)cn1 (centres unmarked),-43.9
9,CCOc1ccccc1N1CC(C(=O)NNC(=O)c2cc(OC)c(OC)c(OC)c2)CC1=O (centres unmarked),9
10,CCOc1ccc(C(=O)Nc2nnc(S(=O)(=O)N(C)Cc3ccco3)s2)cc1,9.14
11,COc1ccc(S(=O)(=O)n2cnc3ccccc32)cc1.Cl,13.4
12,CCC(=O)OC1(Cc2ccc(CC)cc2)CC(C)N(C)CC1C.Cl (centres unmarked),-59.4
13,CCOC(=O)N1CCN(C(=O)C(CC(C)C)NS(=O)(=O)c2ccc3c(c2)oc(=O)n3C)CC1 (centres unmarked),-12.4
14,N/C(=N\OC(=O)c1ccc(F)cc1)c1ccc(Br)cc1,15.4
15,Cc1[nH]nc2c1C(c1ccsc1C)C(C#N)=C(N)O2 (centres unmarked),2.25
16,O=C(CN1CCN(c2ccccc2)CC1)NC(=O)NCc1ccco1,9.72
17,CC12CCC(C(=O)Nc3ccccc3Cl)([C@H](Br)C1=O)C2(C)C (some centres unmarked),15.9
18,CCCCc1ccc(NC(=S)N2CCN(C(=O)c3ccco3)CC2)cc1,-75.3
19,Cc1ccc2[nH]c(=O)c(CN(CCO)C(=O)NCc3ccccc3)cc2c1,7.55
20,O=C1OC2(CCCCC2)OC(=O)C1=CNc1nccs1,3.3
21,Cc1oc(-c2ccc(Cl)cc2)cc1C(=O)NC1CCN(Cc2ccccc2)CC1,1.09
22,O=C(COC(=O)c1ccccc1F)Nc1cccnc1Cl,-2.16
23,COCCNC(=O)CCc1nc2cccnc2n1Cc1ccc(OC)cc1,8.65

row,SMILES,"hERG current change (%, negative = inhibition) at 10uM [%]"
1,CC(=O)c1ccc(N2CCN(C(=O)Nc3ccc(Cl)cc3)CC2)cc1,-8.35
2,CCOc1ccc(C(=O)Nc2nnc(C)s2)cc1OCC,-4.04
3,CCCN1CCC(=O)N([C@H](CSc2ccc(Br)cc2)c2ccccc2)CC1,-76.2
4,CCOc1ccc(Cl)cc1CNCCc1ccccc1F.Cl,-59.8
5,COC(=O)c1ccc(N2CCN(S(=O)(=O)c3ccc(C)cc3)CC2)c([N+](=O)[O-])c1,4.78
6,CC(NC(=O)C(=O)NCCCn1ccnc1)c1ccccc1 (centres unmarked),15.6
7,CC(=O)c1cccc(NC(=O)N2CCC(c3ccc(C)cc3)C2)c1 (centres unmarked),-13.8
8,CCCn1c(/N=C/c2ccccc2O)nc2ccccc21,13.6
9,NCc1cccc(-n2cccn2)c1.O=C(O)CC(=O)O,-8.09
10,CC(=O)c1cccc(S(=O)(=O)N(C)C2CCN(C)CC2)c1.Cl,-2.43
11,Cc1ccc(S(C)(=O)=O)cc1C(=O)N1CC(C(N)=O)Oc2ccccc21 (centres unmarked),15.6
12,COc1cccc(-n2ccnc2SCC(=O)Nc2cc(C)on2)c1,14.1
13,CCCCNC(=O)[C@H]1C[C@H]1[C@@H](O)[C@H](CO)NC(=O)[C@H](CC(C)C)NC(=O)OC(C)(C)C,16.1
14,CNC(=O)c1c(NC(=O)c2ccco2)sc(C)c1C,1.42
15,CCc1c(C(=O)NNC(=S)NC2CCCCC2)csc1C,16.3
16,O=c1[nH]c(NCCO)nc2c1C1(CCCCC1)Cc1ccccc1-2,7.03
17,Clc1ccc(CNCCc2ccc3c(c2)OCO3)cc1.O=C(O)C(=O)O,-56.1
18,Cc1ccccc1CC1(CO)CCCN(C(=O)c2ccccc2N(C)C)C1 (centres unmarked),-1.63
19,Nc1nc(CN2CCN(c3ccccc3F)CC2)nc(Nc2ccc3c(c2)OCCO3)n1,-74.4
20,COc1cccc(/C=N/n2c(-c3n[nH]c4c3CCC4)n[nH]c2=S)c1OC,14.1
21,CC(NC(=O)c1cc(S(=O)(=O)N2CCCC2)ccc1Cl)c1ccccn1 (centres unmarked),18.1
22,O=C(NCCN1CCOCC1)c1ccc(CSCc2cccc(Cl)c2)o1,-43.7
23,COc1cccc(CN(C)CC(=O)NNC(=O)c2ccc(Cl)cc2)c1,-12.5

row,SMILES,"hERG current change (%, negative = inhibition) at 10uM [%]"
1,O=C(C1=C[C@@H](C2CC2)C[C@@H](OCCCCO)O1)N1CCN(Cc2ccc3c(c2)OCO3)CC1,-11.1
2,COc1ccc(NC(=O)CSc2nnc(-c3ccoc3C)n2CCc2ccccc2)cc1,-54.3
3,CN(Cc1ccco1)C(=O)C1CCCN(c2ncnc3c2nc2n3CCCCC2)C1 (centres unmarked),5.57
4,OCC1(CCOc2ccccc2)CCN(Cc2cc(Cl)ccc2O)CC1,-24.7
5,FC(F)(F)c1cccc(-c2nnc3ccc(C(F)(F)F)cn23)c1,-65.2
6,CCOc1ccc(NC(=O)CN(C)C(=O)c2cc(S(=O)(=O)N(C)C)ccc2N2CCCC2)cc1OCC,6.11
7,COc1ccc(CCN(C)CCC(=O)Nc2cc(C)ccc2C)cc1OC,-55.6
8,Cc1ccc(C2CN(C)CC2C(=O)c2ccc(F)cc2)cc1 (centres unmarked),-53.2
9,NC(=O)[C@H]1CC2(CC(c3cccc(NC(=O)[C@H]4CCC(=O)N4)c3)=NO2)CN1C(=O)c1ccccc1C(=O)c1ccccc1 (some centres unmarked),14.7
10,O=C1C=C(NCc2ccc(Cl)cc2)CCC1,-25.2
11,CCCn1c(SCC(=O)N2CCN(c3ccccc3)CC2)nc2ccccc2c1=O,-56.7
12,O=C(Cn1cc[n+](CC(=O)c2ccccc2)c1)c1ccccc1.[Br-],0.024
13,CC(=O)N/C(=C\c1cccc([N+](=O)[O-])c1)C(=O)NC(C)C,2.75
14,COc1ccc(C2=NN(c3ccccc3)C(c3cn(CCC(=O)O)nc3-c3ccccc3)C2)cc1 (centres unmarked),1.09
15,Oc1ccc(/C=N/N(Cc2ccccc2)c2ccccc2)cc1,35.8
16,O=C(NCCCCc1ccccc1)C12CN(Cc3ccccc3)CC1C(c1cccc([N+](=O)[O-])c1)=NO2 (centres unmarked),-6.27
17,Cc1c(C(=O)N2CCN(c3ccccc3F)CC2)sc2nc(-c3ccccc3)cn12,-14.1
18,Cc1ccccc1OCC(O)CN1CCN(CCN2C(=O)c3cccc4cccc(c34)C2=O)CC1 (centres unmarked),-74.2
19,CCS(=O)(=O)c1ccc(O)c(NC(=O)COc2ccc(OC)cc2)c1,1.82
20,CC(NC(=O)c1ccccc1)c1nc2ccccc2n1Cc1ccccc1F (centres unmarked),0.996
